Measurements: PubChem BioAssay AID602247 (The Scripps Research Institute Molecular Screening Center, 2012)
Screen size: about 360,000 compounds; about 80 (0.02%) were called active. This excerpt belongs to a sample that is enriched for actives. Unmarked numbers belong to inactive results.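 Rule for the calls: active = activation above the run cutoff, the mean activation of all test compounds plus 3 SD (cut at about 40% in these data); inactive = the rest.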

Assay: ATP EC20 calcium response enhancers, parental CHO-K1 – cell-based, Fluo-8 calcium fluorescence, full deck, 1536-well, counter-screen for M1 PAM project, primary screen (AID 602247);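 note: peak over basal fluorescence ratio in a 140 s read after ATP addition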
Settings: parental CHO-K1, ATP EC20, Fluo-8 calcium fluorescence; at 3 µM; active compounds read high; 0% at ATP EC20, 100% at ATP max

Structure (SMILES)	activation
CCOc1ccc(NC(=S)N2CCC(N(C)CC3CCCO3)CC2)cc1 (configuration not stated)	23.7%
CN[C@H](C(=O)NC[C@H]1O[C@@H](n2cnc3c(N)ncnc32)[C@H](O)[C@@H]1O)[C@@H](C)OCc1ccccc1	11.7%
Cc1ccc(C)c(NC(=O)c2cc(-c3cc(C)cc(C)c3O)n[nH]2)c1	-21.6%
COc1ccc(OC)c(S(=O)(=O)N2CCCC(C(=O)NCCc3ccccc3)C2)c1 (configuration not stated)	-2.03%
O=C(CN1C(=O)c2ccc([N+](=O)[O-])cc2C1=O)Nc1nnc(C2CC2)s1	1.72%
COC(C[C@@H](O)C[C@@H](O)[C@H](C)OCc1ccccc1)OC	17.1%
Fc1cccc(Cc2noc(CN3CCN(c4cnccn4)CC3)n2)c1	10.6%
O=C(CSc1nnnn1-c1ccc2c(c1)CCC2)Nc1ccc2c(c1)OCCO2	-11.2%
O=C(Nc1ccc(Br)cc1)c1cccc(NC(=O)C2C3CC4OC(=O)C2C4C3)c1 (configuration not stated)	9.66%
Cc1cccc(CC2(O)C(=O)Nc3ccccc32)n1 (configuration not stated)	12.3%
CSc1ncccc1C(=O)OCc1ccc(Br)cc1	17%
Cc1cc(C)cc(NC(=O)COC(=O)c2cc(C)oc2C)c1	9.08%
O[C@@H]1C[C@H](c2ccccc2)N(Cc2cccs2)C[C@H]1n1cc(C2CC2)nn1	31.2%
O=C1c2ccncc2C(=O)N1C1CCCCC1	15.5%
Cc1ccc(C)c2[nH]c(=O)c(CN(Cc3cccnc3)C(=S)NCc3ccco3)cc12	-16.3%
CSc1ccccc1C(=O)OCC(=O)N1CCN(C(C)=O)CC1	15.7%

Structure (SMILES)	activation
C/C(CCc1ccccc1)=N\NC(=O)c1ccc(CN2CCOCC2)cc1	10.1%
CC(C)NC(=O)NC(=O)CSc1nnc(-c2ccccc2F)n1N	30%
C/C(=N/NC(=O)CSc1ccccn1)c1ccc([N+](=O)[O-])cc1	22.4%
CCCCN(C(=O)c1cccc(N2C(=O)c3ccccc3C2=O)c1)c1c(N)n(CCCC)c(=O)[nH]c1=O	11.7%
CN(C)/C(CN1CCCCC1)=C1\N=C(c2ccccc2)OC1=O	19.8%
CC1(C)CC2CC(C)(CN2c2ncnc3ccc(Br)cc23)C1 (configuration not stated)	17.9%
CCOc1ccccc1NC(=O)C1CCN(S(=O)(=O)c2c(C)nn(C)c2C)CC1	-1.01%
CCn1c(O)c(N=NC2=NC(=O)CS2)c2cc(C)ccc21	-3.3%
O=C(OCC(=O)N1CCCCCC1)c1ccc(Cl)nc1	21.8%
Cc1ccc(-c2ccc(C3=CC(=O)CC(C)(C)C3=O)cc2)cc1	8.88%
C#CCCOC(=O)N1C2=NC(C(=O)OC)=C(C(=O)OC)[C@@H]3N(C)c4ccc(OC)cc4[C@]23C[C@H]1C(=O)OC	-12.8%
COc1ccc(C(=O)N2CCC(C(=O)Nc3ccc(C)cc3)CC2)cc1	28.6%
COc1ccc(NC(=O)c2sc(N3CCOCC3)nc2-c2ccccc2)c(OC)c1	44.6% (active)
Cc1c(Br)c([N+](=O)[O-])nn1C(C)C(=O)Nc1nccs1 (configuration not stated)	3.45%
CCn1nc(C)c(/C=N/NC(=O)Cc2ccc(Cl)cc2)c1C	10.4%
CCOC(=O)c1c(C)n(C)c2ccc(OC)c(NC(=O)CN3CCC4(CC3)OCCO4)c12	7.82%
